# Experimental data published in PubChem BioAssay.
# Activity calls are given as the source filed them.
# Experiments:
# Albumin (Bos taurus) = Albumin (Bos taurus) (UniProt P02769); assay: bovine serum albumin binders on microarray, profiling panel, artefact control for SMM control protein annotation, biochemical, small-molecule microarray, Alexa647 label, 635/667 nm fluorescence (AID 1118); conditions: BSA-A647 binding, fluorescence 635 nm, higher = more signal;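 also: score merges 667 nm emission intensity and signal-to-noise per printed compound spot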
# Chain of Albumin (Bos taurus) (P02769 whole entry, looked up): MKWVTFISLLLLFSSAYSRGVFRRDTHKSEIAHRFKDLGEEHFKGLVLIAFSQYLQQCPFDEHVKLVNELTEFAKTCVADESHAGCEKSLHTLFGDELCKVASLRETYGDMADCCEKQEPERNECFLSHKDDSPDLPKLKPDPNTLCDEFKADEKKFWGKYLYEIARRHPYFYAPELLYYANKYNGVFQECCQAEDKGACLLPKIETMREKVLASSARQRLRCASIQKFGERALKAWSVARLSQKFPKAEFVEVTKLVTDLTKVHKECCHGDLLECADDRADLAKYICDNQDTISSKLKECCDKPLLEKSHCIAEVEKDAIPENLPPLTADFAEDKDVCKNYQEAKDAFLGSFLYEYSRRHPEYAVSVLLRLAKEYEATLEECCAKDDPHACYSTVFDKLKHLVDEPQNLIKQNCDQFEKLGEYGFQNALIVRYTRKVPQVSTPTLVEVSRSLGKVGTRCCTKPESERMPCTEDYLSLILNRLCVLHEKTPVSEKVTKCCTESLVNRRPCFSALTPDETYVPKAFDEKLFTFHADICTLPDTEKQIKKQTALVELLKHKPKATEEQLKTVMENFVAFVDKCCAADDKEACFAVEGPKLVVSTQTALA
# [1] = small-molecule microarray binders of probe aXIP, primary screen, biochemical, NeuroSMM set, 635/667 nm fluorescence (AID 1119); conditions: higher = more signal, called active from +8 up or from −8 down;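 also: probe is the protein aXip251-270 applied at 1 µg/mL to compound-printed slides; binding of probe to printed compounds measured as 667 nm fluorescence plus signal to noise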
# [2] = small-molecule binders of probe aNOTCH3, primary screen, biochemical, small-molecule microarray, 635/667 nm fluorescence (AID 1120); conditions: higher = more signal;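 also: probe is a biotin-tagged antibody raised against NOTCH3 rather than NOTCH3 protein; score merges spot fluorescence near 667 nm with spot signal to noise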
# [3] = small-molecule binders of probe aNOTCH2, primary screen, biochemical, small-molecule microarray, 635/667 nm fluorescence (AID 1121); conditions: higher = more signal;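 also: score merges feature fluorescence read at 667 nm with its signal to noise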
# [4] = target: Carbonic anhydrase 2 (Homo sapiens) (UniProt P00918); assay: CAII small-molecule binders, profiling panel, biochemical, small-molecule microarray, Alexa647-labelled CAII (AID 1122); conditions: CAII-A647 binding fluorescence, higher = more signal
# [5] = COS7 lysate on small-molecule microarray, probe aHis, 635 nm (AID 1123); conditions: COS7 cell lysate, fluorescence, higher = more signal;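 also: z-score combines 667nm fluorescence intensity with signal-to-noise per printed compound spot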
# [6] = compound binding in COS7 lysate, probe aLAP1, primary screen, cell lysate, small-molecule microarray (AID 1124); conditions: probe aLAP1, fluorescence, higher = more signal;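 also: lysate comes from COS7 cells expressing LAP1 and is applied at 0.3 µg/mL; score merges spot fluorescence near 667 nm with signal-to-noise over triplicate slides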
# Sam68 (KHDRBS1) = assay: Sam68 small-molecule binders, primary screen, biochemical, small-molecule microarray, 635 nm fluorescence (AID 1125); conditions: small-molecule microarray binding, higher = more signal;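 also: score merges 667 nm channel intensity with signal to noise over triplicate slides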
# [7] = tested on: Chordin-like protein 2 (CHRDL2); assay: CHRDL2 small-molecule binders, primary screen, biochemical, small-molecule microarray, 635 nm fluorescence (AID 1126); conditions: small-molecule microarray binding, fluorescence 635 nm; higher = more signal;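 also: printed compound slides probed with Chrdl2 protein at 4 µg/mL for 1 h at 4 C; score merges 667 nm emission intensity with signal to noise over three replicate slides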
# [8] = target: Concanavalin-A (Canavalia ensiformis) (UniProt P02866); assay: ConA small-molecule binders, primary screen, artefact control for SMM control protein annotation, biochemical, small-molecule microarray, Alexa647 label, 635 nm (AID 1127); conditions: ConA-A647 binding fluorescence, higher = more signal;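 also: z combines 667 nm emission intensity with signal-to-noise across three replicate slides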
# Chain of Concanavalin-A (Canavalia ensiformis) (P02866 whole entry, looked up): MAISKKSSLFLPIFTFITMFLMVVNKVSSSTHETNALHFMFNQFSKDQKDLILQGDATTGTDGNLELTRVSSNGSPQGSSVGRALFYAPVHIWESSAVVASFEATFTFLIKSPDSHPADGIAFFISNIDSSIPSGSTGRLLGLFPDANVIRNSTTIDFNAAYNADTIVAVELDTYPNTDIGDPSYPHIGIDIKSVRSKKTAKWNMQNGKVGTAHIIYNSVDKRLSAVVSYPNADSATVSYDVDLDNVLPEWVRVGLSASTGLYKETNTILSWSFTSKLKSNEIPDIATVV
# [9] = anti-His antibody binders, primary screen, artefact control for SMM control protein annotation, biochemical, small-molecule microarray, 635 nm fluorescence (AID 1128); conditions: anti-His Alexa647 antibody binding, higher = more signal;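 also: score merges feature fluorescence with signal-to-noise for each printed compound spot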
# [10] = tested on: Human papillomavirus type 1a E7 protein (residues 1-88); assay: HPV1a E7 small-molecule binders, primary screen, biochemical, small-molecule microarray, residues 1-88, 635 nm (AID 1129); conditions: small-molecule microarray binding, fluorescence 635 nm; higher = more signal
# [11] = target: Focal adhesion kinase 1 (Homo sapiens) (UniProt Q05397); assay: small-molecule microarray binders of FAK, primary screen, biochemical, 635/667 nm fluorescence, BSA, DTT (AID 1130); conditions: PTK2 binding, 635 nm fluorescence, higher = more signal;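 also: composite of spot emission at 667 nm and signal to noise over triplicate slides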
# Chain of Focal adhesion kinase 1 (Homo sapiens) (Q05397 whole entry, looked up): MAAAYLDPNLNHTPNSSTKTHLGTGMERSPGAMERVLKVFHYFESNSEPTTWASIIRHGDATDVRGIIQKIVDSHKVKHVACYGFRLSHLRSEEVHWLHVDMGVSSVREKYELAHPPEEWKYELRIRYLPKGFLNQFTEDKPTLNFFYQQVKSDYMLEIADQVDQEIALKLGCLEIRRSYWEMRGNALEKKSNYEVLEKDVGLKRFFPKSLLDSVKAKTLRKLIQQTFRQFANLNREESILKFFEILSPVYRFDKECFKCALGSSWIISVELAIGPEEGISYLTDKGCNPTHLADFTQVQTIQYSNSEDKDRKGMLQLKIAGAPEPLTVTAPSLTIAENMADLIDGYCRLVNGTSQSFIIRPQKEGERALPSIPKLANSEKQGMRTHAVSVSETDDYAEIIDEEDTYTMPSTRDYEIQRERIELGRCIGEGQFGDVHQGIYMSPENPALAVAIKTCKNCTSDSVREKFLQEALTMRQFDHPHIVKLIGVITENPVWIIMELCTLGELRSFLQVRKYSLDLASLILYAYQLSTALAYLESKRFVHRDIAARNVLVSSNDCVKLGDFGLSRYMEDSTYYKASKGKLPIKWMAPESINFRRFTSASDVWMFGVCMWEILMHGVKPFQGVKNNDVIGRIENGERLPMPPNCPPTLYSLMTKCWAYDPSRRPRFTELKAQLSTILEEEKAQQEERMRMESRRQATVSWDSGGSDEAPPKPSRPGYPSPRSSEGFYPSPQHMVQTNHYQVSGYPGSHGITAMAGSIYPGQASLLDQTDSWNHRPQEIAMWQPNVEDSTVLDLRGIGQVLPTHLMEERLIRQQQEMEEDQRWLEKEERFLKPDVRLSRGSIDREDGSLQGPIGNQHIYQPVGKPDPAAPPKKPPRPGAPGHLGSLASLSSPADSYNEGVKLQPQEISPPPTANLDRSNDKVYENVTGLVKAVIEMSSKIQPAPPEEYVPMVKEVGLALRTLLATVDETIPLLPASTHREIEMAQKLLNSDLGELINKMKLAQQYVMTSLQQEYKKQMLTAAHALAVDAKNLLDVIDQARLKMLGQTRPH
# [12] = tested on: Fibrinogen (Alexa647-labelled); assay: fibrinogen binders on compound microarrays, profiling panel, artefact control for SMM control-protein annotation, biochemical, small-molecule microarray, 635/667 nm fluorescence (AID 1131); conditions: fibrinogen-A647 binding fluorescence, higher = more signal;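 also: z-score merges 667 nm fluorescence with per-spot signal-to-noise over triplicate slides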
# [13] = target: Follistatin (Homo sapiens) (UniProt P19883); assay: follistatin binders on small-molecule microarrays, primary screen, biochemical, small-molecule microarray, 635/667 nm fluorescence (AID 1132); conditions: FST binding, 635 nm fluorescence, higher = more signal
# Chain of Follistatin (Homo sapiens) (P19883 whole entry, looked up): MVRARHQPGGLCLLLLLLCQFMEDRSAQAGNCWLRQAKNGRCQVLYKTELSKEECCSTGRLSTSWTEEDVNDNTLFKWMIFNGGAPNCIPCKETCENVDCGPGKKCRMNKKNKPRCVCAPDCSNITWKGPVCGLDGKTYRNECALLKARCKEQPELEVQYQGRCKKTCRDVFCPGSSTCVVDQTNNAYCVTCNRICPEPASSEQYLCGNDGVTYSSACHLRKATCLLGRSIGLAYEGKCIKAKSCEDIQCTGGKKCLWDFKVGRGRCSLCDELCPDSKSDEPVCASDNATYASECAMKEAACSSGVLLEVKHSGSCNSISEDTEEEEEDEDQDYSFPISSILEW
# [14] = target: Fibroblast growth factor 2 (Homo sapiens) (UniProt P09038); assay: FGF2 binders on small-molecule microarrays, primary screen, biochemical, small-molecule microarray, 635/667 nm fluorescence (AID 1133); conditions: small-molecule microarray binding, FGF2, fluorescence 635/667; higher = more signal
# Chain of Fibroblast growth factor 2 (Homo sapiens) (P09038 whole entry, looked up): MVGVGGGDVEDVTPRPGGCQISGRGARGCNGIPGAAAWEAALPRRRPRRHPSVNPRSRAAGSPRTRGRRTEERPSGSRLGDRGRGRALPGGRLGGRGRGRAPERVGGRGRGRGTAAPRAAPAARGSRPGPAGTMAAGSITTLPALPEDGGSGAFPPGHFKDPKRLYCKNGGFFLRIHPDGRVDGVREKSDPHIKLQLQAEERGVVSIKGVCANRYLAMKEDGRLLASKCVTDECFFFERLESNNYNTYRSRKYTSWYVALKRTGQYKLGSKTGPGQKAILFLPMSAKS
# [15] = mitochondrial membrane potential change in A549 cells, profiling panel, cell-based, JC-1 fluorescence, basal, 24 h, 100 nL (AID 1138); conditions: higher = more signal;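 also: A549 lung adenocarcinoma cells under basal conditions with no added stimulus; test concentration not given here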
# Lefty1 = Lefty1 binders on small-molecule microarrays, primary screen, biochemical, small-molecule microarray, 635/667 nm fluorescence (AID 1139); conditions: small-molecule microarray binding, fluorescence 635/667; higher = more signal
# [16] = tested on: wheat germ agglutinin (Triticum aestivum), Alexa647-labelled; assay: wheat germ agglutinin binders on compound microarrays, profiling panel, artefact control for SMM control-protein annotation, biochemical, small-molecule microarray, 635/667 nm fluorescence (AID 1140); conditions: WGA-A647 binding, 635 nm fluorescence, higher = more signal;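 also: score merges 667 nm feature emission with signal to noise over triplicate slides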
# [17] = target: Luciferin 4-monooxygenase (Photinus pyralis) (UniProt P08659); assay: firefly luciferase enzyme inhibitors, primary screen, biochemical, luminescence, purified enzyme, 2006 set (AID 1141); conditions: SteadyGlo luminescence, 30 min, higher = more signal, called active from +8 up or from −8 down;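 also: cell-free assay with purified firefly luciferase at 100 ng per well in PBS; test concentration not given here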
# Chain of Luciferin 4-monooxygenase (Photinus pyralis) (P08659 whole entry, looked up): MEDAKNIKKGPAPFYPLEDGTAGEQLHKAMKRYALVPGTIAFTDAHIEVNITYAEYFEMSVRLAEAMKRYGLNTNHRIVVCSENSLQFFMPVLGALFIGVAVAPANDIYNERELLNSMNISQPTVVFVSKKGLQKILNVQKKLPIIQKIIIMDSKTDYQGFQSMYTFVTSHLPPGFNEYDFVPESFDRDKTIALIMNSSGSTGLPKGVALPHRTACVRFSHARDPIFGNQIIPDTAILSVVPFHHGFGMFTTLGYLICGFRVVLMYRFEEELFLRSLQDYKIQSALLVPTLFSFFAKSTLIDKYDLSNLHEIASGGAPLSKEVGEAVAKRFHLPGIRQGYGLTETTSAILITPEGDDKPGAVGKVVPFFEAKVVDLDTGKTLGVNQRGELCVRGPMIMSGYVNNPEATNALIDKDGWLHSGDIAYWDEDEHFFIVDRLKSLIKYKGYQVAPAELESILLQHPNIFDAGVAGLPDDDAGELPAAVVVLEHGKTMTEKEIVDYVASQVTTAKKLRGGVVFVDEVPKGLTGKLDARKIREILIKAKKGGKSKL
Structure (SMILES),composite z-score (Albumin (Bos taurus)),composite Z-score [1],composite z-score [2],composite z-score [3],composite z-score [4],composite z-score [5],composite z-score [6],composite z-score (Sam68 (KHDRBS1)),composite z-score [7],composite z-score [8],composite z-score [9],composite z-score [10],composite z-score [11],composite z-score [12],composite z-score [13],composite z-score [14],z-score [15],composite z-score (Lefty1),composite z-score [16],z-score [17]
O=C1c2ccccc2[C@@]2(Cc3ccccc3N(CC(F)(F)F)C2=O)[C@H](c2ccc(CO)cc2)N1Cc1ccccc1,-0.507,-0.207 (inactive),0.0698,-0.219,-0.13,-0.211,0.0163,0.166,0.62,0.0118,-0.713,-0.404,-0.282,-0.243,0.932,1.4,-0.772,0.759,0.0111,0.746 (inactive)
COc1ccc(NN2C(C(O)c3ccc(F)cc3)C=CC3C(=O)N(C4CCCCC4)C(=O)C32)cc1 (stereo not given),0.861,-0.0189 (inactive),0.183,-0.0161,0.649,1.39,0.0892,1.29,-0.0299,1.13,0.683,1.25,0.382,0.997,1.15,0.314,-0.462,0.174,1.14,0.613 (inactive)
[N-]=[N+]=Nc1ccccc1C[C@]1(C(N)=O)COC(c2ccc(OCCCO)cc2)=N1,0.66,0.745 (inactive),0.148,0.105,0.77,2.98,1.46,0.0271,-0.324,-0.401,0.809,-0.835,0.214,-0.445,0.91,-0.261,-0.566,-0.954,0.99,-8.73 (active)
COC(=O)C(CC#Cc1ccc2c(c1)[C@]1(C(=O)N2)[C@H](C(=O)N2CCN(c3ncccn3)CC2)[C@H]2C(=O)O[C@H](c3ccccc3)[C@H](c3ccccc3)N2[C@@H]1c1ccc(O)cc1)C(=O)OC,-0.542,0.939 (inactive),0.972,0.279,0.636,2.38,0.97,1.28,1.08,1.21,1.19,1.25,0.904,0.951,1.43,1.57,-0.877,1.03,1.36,-0.178 (inactive)
CCOC(=O)C[C@H]1[C@H](OC(=O)Cc2ccc3c(c2)OCO3)[C@@H](NC(=O)CC(C)C)c2cc(OCCCO)ccc2N1C(=O)c1ccc2ccccc2n1,0.808,0.0066 (inactive),0.121,-0.162,-0.107,0.26,-0.0904,0.797,0.386,0.369,0.212,0.832,0.325,0.973,1.32,1.28,-0.944,0.424,0.249,0.739 (inactive)
C[C@]12C(=O)N(CCO)[C@@H]3C(=O)N(c4ccc(Cl)cc4)CC=CC31O[C@@H]1/C=C\CCCOC(=O)C12 (stereo not given in full),0.575,0.0414 (inactive),-0.183,-0.0798,0.883,-0.485,-0.0785,-0.0284,-1.62,-0.263,-0.415,-0.639,-0.422,-0.333,-0.178,-0.711,-0.574,-0.185,-0.839,-0.0708 (inactive)
COCCOC(=O)N1C(=O)[C@@]2(c3cc(C#CCCO)ccc31)[C@H](C(=O)N1CCN(c3ncccn3)CC1)[C@H]1C(=O)O[C@H](c3ccccc3)[C@H](c3ccccc3)N1[C@@H]2c1ccc(OCCO)cc1,0.788,-0.265 (inactive),0.199,-0.0817,0.621,2.13,0.419,1.29,0.372,1.12,1.12,1.23,-0.293,0.972,1.21,1.29,-1.28,0.92,1.02,-0.21 (inactive)
C=C(COC)C(=O)CC[C@H](OC(C)=O)c1ccc(CO)o1,0.485,4.03 (inactive),-0.0328,-0.14,0.472,-0.273,-0.218,-0.893,0.268,0.753,1.59,-0.805,-0.451,0.0974,1.37,1.45,-0.403,0.744,0.841,0.288 (inactive)
C=CC[C@H](OC(=O)Nc1ccc(SC)cc1)c1ccc(O)c(F)c1,0.333,0.514 (inactive),-0.246,-0.168,0.577,0.596,-0.172,-1.28,-0.174,-0.873,0.434,0.294,-0.502,-0.0381,0.137,0.244,-1.34,-0.173,0.541,-1.83 (inactive)
COC(=O)[C@]1(Cc2ccccc2CN=[N+]=[N-])N=C(c2ccc(OCCCO)cc2)O[C@@H]1c1ccccc1N=[N+]=[N-],-0.427,-0.741 (inactive),0.0026,0.015,0.518,0.999,1.47,0.163,0.62,0.91,1.29,0.833,0.499,-0.0222,1.15,0.802,-0.453,-0.251,0.425,-3.31 (inactive)
